An excerpt weighted towards active compounds, which were near 8% of everything screened.
Pyk2 oligo antag: antagonists of Pyk2 self-association, primary screen, Q293 cells, FERM NanoBiT luminescence, HTS | z-score (the deposit names both 25 µM and 10 µM) | Protein-tyrosine kinase 2-beta (Homo sapiens), Q14289 | 0.83% of 99,000 active | AID 1347419, 2020 | hits give low values;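 active = Z-score of -3 or lower, scaled per plate to the spread of control and sample wells; inactive = z-score above -3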;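 also: negative z-score means lost luminescence so less FERM oligomerization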
PostGolgi yeast: phenotypic screen on post-Golgi transport, primary screen; AID 739, 2007; inhibition, % at 10 µM; post-Golgi transport phenotypic cell assay; 0.9% of 98,000 active;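 also: yeast cells grown in 1536-well plates; yeast grown about 18 h at 30C before absorbance read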
Cav32 inh: Cav3.2 calcium influx blockers – cell-based, Fluo-4 calcium fluorescence, FDSS, MLSMR library, primary screen; B-score at 10 µM; Cav3.2-expressing cells; hits give low values; Voltage-dependent T-type calcium channel subunit alpha-1H (Homo sapiens), O95180; AID 449739, 2010; 4% of 100,000 active;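 active = single-dose well whose peak fluorescence ratio is a statistical outlier from its plate by either plate-standardised score or position-corrected B-score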
PostGolgi ctrl: growth inhibition of yeast control strain, primary screen, counter-screen for post-Golgi transport modulator project; 5% of 98,000 active; efflux-deficient yeast background strain, growth absorbance A615, 16 h; inhibition, % at 10 µM
Starred values were filed as active, the others as inactive; . = no result given. Rule as the data show it, unless noted: active = inhibition above about 30%; inactive = the rest.

SMILES	Pyk2 oligo antag	PostGolgi yeast	Cav32 inh	PostGolgi ctrl
CCOC(=O)c1c(C(C)(C)C)oc2ccc(O)cc12	-0.43	10.4	-0.894	52.4*
Cc1nnc(N/N=C/c2cc([N+](=O)[O-])c(N3CCC(C)CC3)cc2N2CCC(C)CC2)n1N	-1.4	-7.4	-6.68*	17.0
O=c1c2ccccc2n(Cc2ccc(Cl)cc2)c(=O)n1Cc1ccco1	-2.06	-2.3	.	75.5*
C=CCOC(=O)C1=C[C@H](C2CCCCC2)[C@@H](CCCO)[C@H](OCC)O1	.	.	-0.63	.
Cc1ccc(OCC(=O)c2c(O)c3ccccc3oc2=O)cc1C	1.54	4.5	-8.31*	1.3
COc1ccc(C(=O)Cn2c(Br)nc3c2c(=O)n(C)c(=O)n3C)cc1OC	1.97	1.5	-0.0347	8.3
O=C(CN1CCOCCOCCOCCOCC1)Nc1ccccc1	0.79	.	0.355	.
O=C1C2C3c4ccccc4C(c4ccccc43)C2C(=O)N1Cc1cccnc1 (configuration not stated)	-0.1	10.0	0.508	0.6
CCCCOC(=O)CCn1[nH]c(=O)c2ccccc2c1=O	1.44	-7.0	0.844	8.3
CCCn1c(SCC(=O)NC)nnc1C(C)C	-0.17	7.3	0.228	11.5
CC12CC(NC(=O)N1c1ccc(C(=O)N3CCN(c4ccc(F)cc4)CC3)cc1)c1ccccc1O2 (configuration not stated)	1.72	1.6	-5.27*	-3.5
Cc1ccc(Nc2nc(Nc3ccc(C)cc3)nc(SC3=NCCS3)n2)cc1	-1.54	-2.7	.	38.4*
Nc1cc(-c2ccc(Br)cc2)nn1S(=O)(=O)c1cccc2nsnc12	.	44.1*	.	83.1*
COc1ccccc1NC(=O)CN(C)S(=O)(=O)c1ccc(F)cc1	2.09	3.2	0.638	1.2
COC(=O)c1ccc(COC(=O)c2ccc(-n3cnnn3)cc2)o1	1.89	26.6	0.0948	5.8
CSc1ccc(S(=O)(=O)NCc2ccc(Cl)cc2Cl)cc1	0.31	-7.5	-0.161	28.6
CCC(C(=O)O/N=C(\N)c1cccc(C)c1)c1ccccc1 (configuration not stated)	-0.57	-4.8	-3.34	11.0
O=C(CSc1ccc(Cl)cc1Cl)N1CCC(c2nc3ccccc3s2)CC1	-0.23	-0.2	-1.41	37.5*
Cc1cccc(N2CCN(C(=O)c3cc4c(=O)n(C)c5ccccc5c4n3C)CC2C)c1 (configuration not stated)	.	-1.6	-4.41*	36.5*
Cc1ccc(O)c(-c2cc(-c3ccccc3C)[nH]n2)c1	-0.15	-3.7	-3.02	86.2*
COc1cc(C2C(C#N)=C(N)OC3=C2C(=O)CCC3)c([N+](=O)[O-])cc1OC (configuration not stated)	-0.34	-0.2	-3.57	27.4
CCC(C)OC(=O)C1=C(C)NC2=C(C(=O)C(C(=O)OC)C(C)C2)C1c1ccc(N(C)C)cc1 (configuration not stated)	-0.85	2.8	-2.34	-0.9
COCCCNC(=O)CS(=O)(=O)Cc1nc(-c2cccc(OC)c2)oc1C	-0.19	-1.6	0.128	6.2
O=C(NCCSCc1ccco1)Nc1ccccc1	1.54	-1.1	0.0656	-2.4
S=c1[nH]nc(C2CCCCC2)n1/N=C/C=C/c1ccccc1	-0.88	20.0	.	30.5*
SMILES	Pyk2 oligo antag	PostGolgi yeast	Cav32 inh	PostGolgi ctrl
Cc1ccnc(SCC(=O)n2c3c(c4ccccc42)CC(C)CC3)n1 (configuration not stated)	-0.06	-4.9	-0.482	34.8*
CCCCC(=O)Nc1ccc(NC(=O)CC)cc1OC	1.19	-3.9	.	5.0
O=C(c1cc(-c2ccc(Cl)cc2)n(-c2ccc(Cl)cc2)n1)N1CCOCC1	-1.36	8.5	-2.43	37.5*
CC1CN(C(NC(=O)C(C)(C)C)C(Cl)(Cl)Cl)CC(C)O1 (configuration not stated)	0.37	0.6	0.00765	6.3
CC(C)N1C(=O)/C(=C/c2nc3ccccc3c(=O)n2-c2ccccc2)c2ccccc21	-2.76	-2.9	-0.223	31.3*
Cn1c(=O)[nH]c(=O)c2c1nc(CN1CCN(c3cccc(Cl)c3)CC1)n2Cc1ccccc1Cl	.	8.4	-0.433	51.4*
Cn1c(C(=O)OC(C(=O)NCc2ccco2)c2ccncc2)cc2sccc21 (configuration not stated)	-0.09	-1.8	0.532	-12.2
CC1(C)N=C(SCC(=O)Nc2ccc(Cl)cc2Cl)C(c2ccccc2)=N1	0.43	-10.7	-5.65*	10.6
O=C(Nc1ccc2c(c1)OCO2)c1cnn2c(C(F)(F)F)cc(-c3ccco3)nc12	-1.76	-6.0	0.463	8.0
Cc1ccc(C)c(NS(=O)(=O)c2cc(C(=O)N3CCc4ccccc4C3)ccc2Cl)c1	-2.08	103.9*	-3.73	70.6*
